# According to PubChem BioAssay (Tox21):
# Several values for one entry are separate records, joined by “and”; a condition that tells them apart may be missing. Equal values may be shown once. Results filed as inconclusive are left out. Where a structure was tested more than once in an assay, its records may differ in their call. Activity calls are given as the source filed them. Calls follow the shape of the full dose curve.
# Biological target: Peroxisome proliferator-activated receptor gamma (Homo sapiens) (UniProt P37231)
# Sequence (P37231 whole entry, looked up): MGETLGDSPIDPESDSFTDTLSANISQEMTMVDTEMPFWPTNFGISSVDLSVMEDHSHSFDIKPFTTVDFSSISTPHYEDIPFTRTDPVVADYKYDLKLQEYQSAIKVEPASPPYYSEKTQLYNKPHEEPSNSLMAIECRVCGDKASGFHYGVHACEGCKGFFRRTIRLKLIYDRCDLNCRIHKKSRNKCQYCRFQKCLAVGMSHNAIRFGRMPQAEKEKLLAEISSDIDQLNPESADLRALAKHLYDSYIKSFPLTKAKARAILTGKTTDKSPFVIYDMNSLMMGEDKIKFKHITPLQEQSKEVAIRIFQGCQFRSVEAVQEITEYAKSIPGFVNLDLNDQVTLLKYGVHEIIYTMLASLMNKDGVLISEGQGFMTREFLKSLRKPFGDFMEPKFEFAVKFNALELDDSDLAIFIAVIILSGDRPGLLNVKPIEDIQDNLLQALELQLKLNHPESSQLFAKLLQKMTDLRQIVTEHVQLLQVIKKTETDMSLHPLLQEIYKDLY
# Assay: qHTS assay to identify small molecule antagonists of the peroxisome proliferator-activated receptor gamma (PPARg) signaling pathway (AID 743191); also: nearly all actives have a fitted effect of over 30% in size
# Settings: HEK293H PPARg-UAS-bla, beta-lactamase ratio, antagonist, 17 h; series mostly up to 62.6 µM; ratio activity, negative = inhibition: at the top concentration
# Source text: U.S. Tox21 Program National Center for Advancing Translational Sciences [NCATS] NIH Chemical Genomics Center [NCGC] U.S. Environmental Protection Agency [EPA] National Institutes of Environmental Health Sciences [NIEHS] National Toxicology Program [NTP] U.S. Food and Drug Administration [FDA] Tox21 Assay Overview: The peroxisome proliferator-activated receptors (PPARs) are lipid-activated transcription factors of the nuclear receptor superfamily with three distinct subtypes namely PPAR alpha, PPAR delta (also called PPAR beta) and PPAR gamma (PPARg). All these subtypes heterodimerize with Retinoid X receptor (RXR) and these heterodimers regulate transcription of various genes. PPAR-gamma receptor (glitazone receptor) is involved in the regulation of glucose and lipid metabolism. To identify the compounds that inhibit PPAR-gamma signaling, GeneBLAzer PPAR gamma UAS-bla HEK293H cell line (Invitrogen, Carlsbad, CA, USA) containing a beta-lactamase reporter gene under control of an Upstream Activator Sequence (UAS) was used to screen the Tox21 compound library.
# Tox21 Assay Protocol Summary: PPARg-bla cells were dispensed at 3000 cells/6uL/well in 1536-well black wall/clear bottom plates using a Multidrop Combi (Thermo Fisher Scientific, Waltham, MA) dispenser. After the assay plates were incubated at 37C and 5% CO2 for 5 h, 23 nL of compounds dissolved in DMSO, positive controls or DMSO only was transferred to the assay plate by a Pintool station (Kalypsys, San Diego, CA). The assay plates were incubated at 37C for 17 h. After 1 uL of LiveBLAzerTM B/G FRET substrate was added using a Bioraptr Flying Reagent Dispenser (FRD) workstation (Beckman Coulter, Indianapolis, IN, USA), the plates were incubated at room temperature for 1 h, and fluorescence intensity was measured by an Envision plate reader (PerkinElmer, Shelton, CT).
# % is scaled to controls: 0 for no effect and ±100 for the full control effect; potency is read from the fitted curve at half-maximal effect.
Compound,"ratio activity, negative = inhibition",Potency
CCc1ccc(C(c2ccc(CC)cc2)C(Cl)Cl)cc1,22.5% [at 81.1 µM] (inactive),–
CCC(=O)/C=C/C1C(C)=CCCC1(C)C (stereo not given),–,inactive
O=Cc1ccc(Cl)cc1,-0.487% (inactive),–
Oc1ccc(Cl)cc1Cc1cc(Cl)ccc1O,–,9.95 µM (active) and 26.6 µM (active)
CC(=O)OCCOCCOCCOC(C)=O,11% (inactive),–
CC(COc1ccccc1)N(CCCl)Cc1ccccc1 (stereo not given),13.9% (inactive),–
C=C(C)C1CC=C(C)C(OC(C)=O)C1 (stereo not given),–,inactive
CCc1cc(C(C)(C)C)c(O)c(C(C)(C)C)c1,5.01% (inactive),–
Cc1cc(C2(c3cc(C)c(O)cc3C)OS(=O)(=O)c3ccccc32)c(C)cc1O,–,inactive
CCN(CC)C(=O)Nc1ccc(OCC(O)CNC(C)(C)C)c(C(C)=O)c1 (stereo not given),3.15% (inactive),–
NC(N)=Nc1nc(CSCC/C(N)=N/S(N)(=O)=O)cs1,–,inactive
OCCN1CCNCC1,-2.25% [at 81.1 µM] (inactive),–
C=CS(=O)(=O)O,-1.27% [at 81.1 µM] (inactive),–
NC12CC3CC(CC(C3)C1)C2,8.45% (inactive),–
O=C(Oc1ccccc1)c1ccccc1O,–,inactive
c1cnc2cc3c(cc2n1)C1CNCC3C1,10.9% (inactive),–
CCC(CO)(CO)COCC(CC)(CO)CO,16.9% (inactive),–
CCC(C)(Oc1ccc(C2(c3ccc(OC(C)(CC)C(=O)O)cc3)CCCCC2)cc1)C(=O)O (stereo not given),-1.6% (inactive),–
CCCCCCCCCCCC[N+](C)(C)C,–,inactive
C1COC(NC(C2CC2)C2CC2)=N1,-3.74% (inactive),–

Compound,"ratio activity, negative = inhibition",Potency
COc1nc(C)nc(Cl)c1NC1=NCCN1,-6.32% (inactive),–
Nc1cc(S(=O)(=O)O)cc2cc(S(=O)(=O)O)cc(O)c12,–,inactive
c1ccc2c(c1)CCCC2C1=NCCN1 (stereo not given),7.53% (inactive),–
Nc1nc2ccccc2[nH]1,–,inactive
c1ccc2cc3c(ccc4ccccc43)cc2c1,-6.73% [at 81.1 µM] (inactive),–
Cc1ccc(-c2cc(C(F)(F)F)nn2-c2ccc(S(N)(=O)=O)cc2)cc1,-3.93% (inactive),–
O=C(O)c1cccc(C(=O)O)c1,13.7% (inactive),–
CC1=C(C=O)C(C)(C)CC=C1,-6.74% [at 81.1 µM] (inactive),–
NC(=Nc1ccccc1)Nc1ccccc1,5.97% (inactive),–
OCC(CO)N[C@H]1C[C@](O)(CO)[C@@H](O)[C@H](O)[C@H]1O,3.64% (inactive),–
Nc1ccc(O)cc1,-4.92% (inactive),–
CCn1c2ccccc2c2cc(N)ccc21,–,inactive
CC(C)(C)NCC(O)COc1ccccc1OCC1CCCO1 (stereo not given),2.86% (inactive),–
NC(N)=NC(=O)Cc1c(Cl)cccc1Cl,-2.87% (inactive),–
CC(=O)C1=C(C)[C@@H]2C[C@@]3(C1)[C@H](C)CC[C@H]3C2(C)C,19.5% (inactive),–
CN(C)c1ccc2nc3ccc(=[N+](C)C)cc-3sc2c1,–,43.6 µM (active) and inactive
CC(=O)O[C@]1(C(C)=O)CC[C@H]2[C@@H]3C[C@H](C)C4=CC(=O)CC[C@]4(C)[C@H]3CC[C@@]21C,2.83% (inactive),–
O=S(=O)(O)c1ccc2nc(-c3ccccc3)[nH]c2c1,–,inactive
CNC1(C)C2CCC(C2)C1(C)C (stereo not given),-4.89% (inactive),–
CCCNC(C)C(=O)Nc1ccccc1C (stereo not given),-3.26% (inactive),–
